HCMV inh = human cytomegalovirus inhibition; HFF cells, HCMV-luciferase reporter, 72 h; active compounds read low; activity change, negative = inhibition, % at 57.5 µM; 4.5% of 410,000 active; AID 1259415; in the data active = activity change below about -60%; inconclusive = no clear call, values can overlap the other calls; inactive = above about -39%
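Inhibition of viral replication was scored as loss of reporter luminescence in HFFs infected with HCMV-luciferase (MOI 1 PFU/cell) for 72 h; compounds tested at 2 doses, normalized to buffer and Salinomycin controls.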
RE007 growth inh = less growth of the S. pombe RE007 Vpr strain. AID 651644. Potency, µM (titrated, usually from 92.2 µM), for the others: top-dose activity change, negative = less growth, hits mostly inhibitors. S. pombe RE007 Vpr strain, BacTiter-Glo ATP luminescence, 24 h. 0.21% of 360,000 active; active = well fitted falling curve with a large enough effect; inconclusive = small, poorly fitted or top-dose-only effect; inactive = no such curve, though single readings can be large or run the other way; note: potency is the fitted concentration of half-maximal effect; nearly all actives have a fitted effect of over 50% in size
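Fission yeast RE007 carrying one integrated HIV-1 vpr copy, seeded at OD 0.01 in PMG+AL medium with 23 nL pinned compound. Grown 24 h at 30 degrees; viability read by BacTiter-Glo luminescence after 5 min.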
FBPA Giardia inh = Giardia lamblia aldolase inhibition. Potency, µM (titrated, usually from 59.6 µM), without a hit: top-dose activity, negative = inhibition, hits mostly inhibitors. 0.71% of 290,000 active. purified Giardia FBPA. AID 2451; note: potency is the fitted concentration of half-maximal effect; nearly all actives have a fitted effect of over 55% in size
Target sequence (A8B2U2 whole entry, looked up): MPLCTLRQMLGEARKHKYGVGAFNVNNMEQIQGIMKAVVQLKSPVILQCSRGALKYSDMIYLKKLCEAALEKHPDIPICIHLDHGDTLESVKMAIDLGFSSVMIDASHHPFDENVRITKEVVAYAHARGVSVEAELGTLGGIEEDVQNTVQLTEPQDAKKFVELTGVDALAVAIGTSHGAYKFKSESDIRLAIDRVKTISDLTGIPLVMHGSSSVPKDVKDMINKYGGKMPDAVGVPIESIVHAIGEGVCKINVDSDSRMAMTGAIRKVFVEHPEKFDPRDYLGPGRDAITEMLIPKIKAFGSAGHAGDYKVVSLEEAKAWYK
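Giardia FBPA (40 nM reagent) was preincubated 10 min at RT with compound (up to 57.5 uM final), then substrate plus GAPDH/TPI/NAD/arsenate coupling system with diaphorase/resazurin was added; resorufin fluorescence (525/598 nm) was read after 20 min.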
TbPYK inhibitor = blocks Trypanosoma brucei pyruvate kinase; 0.12% of 410,000 active; Potency, µM (titrated, usually from 76.8 µM), inactives show at the highest dose activity, negative = inhibition, hits mostly inhibitors; AID 624173; TbPYK enzyme, Kinase-Glo Plus ATP luminescence, 45 min; note: potency is the fitted concentration of half-maximal effect; nearly all actives have a fitted effect of over 50% in size
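Quantitative HTS: titrated library compounds versus trypanosomal pyruvate kinase in TEA buffer (pH 7.2) containing KCl, MgCl2, BSA and Tween-20. Reactions were initiated with ADP, 130 uM final. Kinase-Glo Plus luminescence was read after 45 min at RT.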
Sm TGR inh = S. mansoni TGR enzyme inhibition. 3% of 360,000 active. purified TGR, DTNB reduction, TNB absorbance 405 nm. Q962Y6. AID 485364. Potency, µM (top dose mostly 114 µM), for the others: at the top dose activity change, negative = inhibition, actives largely listed as inhibitors; note: potency is the fitted concentration of half-maximal effect; nearly all actives have a fitted effect of over 60% in size
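Kinetic colorimetric format: TGR-catalysed, NADPH-driven DTNB reduction monitored via TNB absorbance. Enzyme dispensed at 20 nM; compound exposure 15 min at room temperature before reaction start.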
FMDV antiviral = antivirals against foot and mouth disease virus | FMDV antiviral cell-based qHTS | Potency, µM (highest dose often 57.9 µM), for inactives: top-dose activity change, negative = inhibition, usual class: inhibitors | 1.2% of 410,000 active; calls by dose curve; tested in HEK293T cells; note: read-out not given here; potency is the fitted concentration of half-maximal effect; nearly all actives have a fitted effect of over 45% in size
Numbers without * were called inactive; ? = inconclusive; . = not tested or not shown; [ ] = remark or other dose. This is a sample that favours compounds with a hit; in the whole collection about 7.7% have one here. Unless noted, calls come from the whole dose curve; as a rule, active = well fitted curve in the direction sought with a large enough effect; inconclusive = small, poorly fitted or top-dose-only effect, or another doubt; inactive = no such curve, though single readings can be large; an effect the other way counts as inactive or inconclusive. % is set by controls: 0 for no effect and ±100 for the full control effect.

SMILES	HCMV inh	RE007 growth inh	FBPA Giardia inh	TbPYK inhibitor	Sm TGR inh	FMDV antiviral
CN(C)c1ncc2nc(-c3cn(C)c4ccccc34)c(=O)n(C[C@H]3CCCO3)c2n1	.	.	2.3%	.	.	-19.7%
O=Nc1ccc(Br)cn1	-6.4	.	.	.	.	.
CCCCn1c(N)c(N(CCOC)C(=O)c2cc(-c3ccco3)nc3ccccc23)c(=O)[nH]c1=O	.	-0.4%	.	-7.6%	25.1µM*	-19.5%
COc1ccc(NC(=O)CSC2=Nc3ccccc3C3=NC(Cc4ccccc4)C(=O)N23)cc1Cl (configuration not stated)	-25.7	.	.	-11.4%	6.1%	18.5%
COc1ccc(-c2nc(-c3ccccc3)oc2Nc2c(C)cccc2C)cc1	.	.	0.0%	.	.	.
COc1cccc([C@@H]2Oc3ccc(OC)cc3/C(=N/O[C@@H](C)c3cc(-c4c(C)cc(C)cc4C)no3)[C@@H]2O)c1	.	.	0.0%[12.9 µM]	.	.	.
CC(C)(C)c1ccc(-n2ncc3c2CCCC3NC(=O)CCC2=NNC(=O)CC2)cc1 (configuration not stated)	-75.5*	4.1%	.	5.1%	.	?
COc1ccc(C(=O)c2ccc(OC)c(OC)c2OC)cc1	-13.7	-15.3%	.	-3.9%	.	4.1%
Cc1nc(NCCN2CCOCC2)c2oc3ccccc3c2n1	8.4	-6.1%	-7.7%	-4.8%	3.0%	-8.1%
O=C(Nc1ccc(C(=O)N2CCCC(CO)C2)cc1)c1ccc(Br)o1 (configuration not stated)	6.6	-1.7%	.	-3.9%	.	-0.9%
CCc1cccc2c(C(=O)CN3C(=O)NC(C)(c4cccc5ccccc45)C3=O)c[nH]c12 (configuration not stated)	53.6	7.9%	-11.4%	0.4%	-6.2%	?
Cc1ccc2c(c1)NC(=O)CC(c1ccccc1)=N2	?	-6.7%	2.7%	1.6%	-2.9%	11.5%
CCOC(=O)c1c(C)[nH]c(C)c1S(=O)(=O)N1CCN(c2cccc(C(F)(F)F)c2)CC1	-100.7*	.	.	4.1%	6.6%	-16.4%
O=C(Nc1ccc(NC(=O)c2sc3ccccc3c2Cl)cc1)c1ccco1	-75.8*	-4.3%	6.6%	-4.5%	1.6%	?
O=C(COC(=O)/C=C/c1cccc(Br)c1)NC1CCCC1	-100.3*	0.8%	.	3.1%	.	-2.8%
COc1ccc(OC)c(C2CC(=O)c3c([nH]c(C(=O)OC(C)C)c3C)C2)c1 (configuration not stated)	-70.5*	0.4%	0.0%	-13.0%	0.0%	-4.7%
O=C(C#Cc1ccccc1)Nc1cccc(F)c1	-104.2*	?	2.5%	9.2%	-35.8%	32.8%
COc1ccc(C(=O)Nc2sc3c(c2C(=O)NCc2ccco2)CCCC3)cc1OC	-32.7	-5.4%	-5.2%	5.0%	-17.0%	-24.8%
COc1ccc(CCNC(=O)c2cccc(Nc3nc4ccccc4nc3-n3nc(C)cc3C)c2)cc1OC	23.1	.	.	-12.3%	-0.5%	-20.6%
O=c1c(C(c2ccc(Br)cc2)c2c(O)nc3n(c2=O)CCCS3)c(O)nc2n1CCCS2	-10.1	-14.3%	7.7%	-1.9%	2µM*	-5.3%
CCCCSC(=S)NC1CCS(=O)(=O)C1 (configuration not stated)	-84.2*	1.3%	1.5%	-0.5%	-1.7%	-27.4%
CCN(c1ccccc1)S(=O)(=O)c1ccc(Cl)c(C(=O)NC2CCN(Cc3ccccc3)CC2)c1	-70.4*	-6.1%	.	-1.3%	.	?
Cc1ccc(NC(=O)Cn2c(=O)n(CCCC(=O)NCc3ccc4c(c3)OCO4)c(=O)c3ccccc32)cc1	12.7	.	.	-0.7%	5.2%	-2.4%
Nc1ccn(C2OC(COC(=O)C34CC5CC(CC(C5)C3)C4)C(O)C2O)c(=O)n1 (configuration not stated)	-97.3*	10.1%	.	-2.3%	.	-12.4%
Fc1cccc(-c2nc(-c3ccncc3)no2)c1	31.1	.	.	-7.2%	10.3%	39.4%
SMILES	HCMV inh	RE007 growth inh	FBPA Giardia inh	TbPYK inhibitor	Sm TGR inh	FMDV antiviral
N#C/C(=C\c1ccccc1[N+](=O)[O-])C(=O)NC1CCCCC1	82.7	15.0%	-9.0%	3.3%	-0.2%	35.5µM*
CC(C)c1cc(CNC(=O)c2cc(COc3cncc(Cl)c3)on2)on1	-32.3	-10.4%	0.3%	-28.5%	-21.4%	0.5%
CC(=O)Nc1ccc(C(=O)Nc2cccc(S(=O)(=O)N(C)c3ccccc3)c2)cc1	0.0	20.0%	.	2.3%	8.8%	?
Cc1ccc(C)c(NS(=O)(=O)c2cc3c(cc2C)n(C)c(=O)c(=O)n3C)c1	-6.3	.	.	-9.8%	6.1%	4.4%
Cc1ccc2c(C(=O)CCl)c(C)[nH]c2c1	-33.7	0.7%	-9.4%	-10.3%	1.41µM*	?
CC(C)N1C/C(=C/c2cccnc2)C(=O)/C(=C/c2cccnc2)C1	-36.5	-21.3%	2.7%	0.8%	?	8.91µM*
Cc1cccc(N2CCN(C(=O)C3CCCN(S(=O)(=O)c4ccc(Br)s4)C3)CC2)c1C (configuration not stated)	-61.7*	.	.	-6.3%	5.4%	?
O=C(COc1ccccc1-c1ccccc1)N/N=C/c1cccc2ccccc12	-81.7*	29.1%	-1.4%	2.5%	1.0%	?
O=C(CSc1ccc(-c2ccco2)nn1)N1CCCCC1	-5.3	-7.1%	12.6µM*	-7.7%	?	42.5%
CN(Cc1ccccc1)C1=CC(=[N+]2CCCCC2)CC(C)(C)C1	-77.0*	2.7%	2.8%	-0.8%	?	?
Cc1cccc(C)c1NC(=O)C(=O)NCC(c1cccnc1)N1CCc2ccccc21 (configuration not stated)	-12.9	.	.	-11.8%	0.1%	-29.9%
CC(=O)C(C(=O)Nc1c(C)cccc1C)N(C(=O)Cc1ccc([N+](=O)[O-])cc1)c1ccccc1 (configuration not stated)	2.9	.	.	.	.	.
O=C1CC(c2ccccc2)=Nc2ccc(Br)cc2N1	-68.5*	-5.9%	2.2%	-10.6%	10.6%	6.5%
O=C(NC(=S)Nc1cccc(NC(=S)NC(=O)c2ccco2)n1)c1ccco1	-115.6*	6.4%	?	3.6%	.	51.3%
CCC1C(=O)NCCN1Cc1ccc2c(c1)CN(Cc1cccn1-c1ccc(Cl)cn1)CCO2 (configuration not stated)	.	.	.	.	.	-8.5%
CCOc1ccc(CNCc2c(C(=O)O)c(C)n(Cc3c(F)cccc3Cl)c2C)cc1OC	-6.4	.	.	-11.0%	-11.6%	-11.5%
COc1ccc(-c2nc(CS(=O)(=O)CC(=O)NCCc3cc(OC)ccc3OC)c(C)o2)cc1	-71.2*	3.5%	0.0%	0.9%	-8.9%	9.2%
COc1ccc2c(c1O)-c1c(OC)c(OC)cc3c1[C@H](C2)N(C)CC3	-62.6*	10.0%[18.4 µM]	-29.9%	2.1%	-9.6%	0.0%

Bioassay records from PubChem BioAssay.
